Source: PubChem BioAssay (NCATS)
Inconclusive results are not listed. A number with no mark means an inactive call. Active and inactive are the calls of the source. The call rests on the fitted dose curve; in most records, active means well fitted inhibition curve with a large enough effect; inconclusive means small, poorly fitted or top-dose-only effect; inactive means flat fitted curve, though single readings scatter. Where a SMILES comes first, the peptide text is derived from it.

Assay: Primary qHTS for inhibitors of nuclear receptor binding SET domain protein 2 (NSD2) in an isogenic RCH-ACV NSD2 p.E1099K mutant (9B) (AID 1645876); further: nearly all actives have a fitted effect of over 70% in size
Settings: RCH-ACV (leukaemia line) NSD2 E1099K (9B) viability, CellTiter-Glo, 72 h; series mostly up to 44.9 µM; activity change, negative = viability loss: at the top concentration
On the % scale 0 is the no-effect control and ±100 the full control effect; potency means the concentration at half of the fitted maximal effect.

Which “activity change, negative = viability loss” value does the source give for `Cc1ccc(Cl)c(OCC(O)CNC(C)(C)C)c1` (centres undefined) here?
The value was -17.9%.

For `CC(=O)N[C@@H](CO)C(=O)N[C@@H](CC(=O)O)C(=O)N[C@@H](CCCCN)C(=O)N1CCC[C@H]1C(=O)O` (Ac-SDKP-OH), which “activity change, negative = viability loss” value is on record?
The value was 0.182%.

For `OC1(c2ccccc2)CCNCC1`, which “activity change, negative = viability loss” value is on record?
The value was -4.85%.

With `CCCCNc1ccc(C(=O)OCCN(CC)CC)cc1` as the compound, how does the “activity change, negative = viability loss” value read?
Its value is -0.139%.

For `Cc1cnc(NS(=O)(=O)c2ccc(N)cc2)nc1`, which “activity change, negative = viability loss” value is on record?
Its value is 7.45%.

With `N#Cc1cc(NC(=O)C(=O)O)c(Cl)c(NC(=O)C(=O)O)c1` as the compound, how does the “outcome” value read?
The value was “inactive”.

With `O=C(NO)c1ccccc1` as the compound, how does the Potency read?
The Potency was 36.6 µM (active).

Which “outcome” value does the source give for `CO/N=C(\C(=O)O)c1csc(NC(=O)CCl)n1` here?
The value was “inactive”.

Which “activity change, negative = viability loss” value does the source give for `C#Cc1ccc(-c2ccccc2F)cc1` here?
Its value is -2.17%.

For `Cc1cccc(C)c1NC(=O)c1cc(S(N)(=O)=O)c(Cl)cc1O`, which “activity change, negative = viability loss” value is on record?
The value was 2.36%.

For `CN(C)CCCOC1(Cc2ccccc2)CCCCCC1`, which “activity change, negative = viability loss” value is on record?
The value was -8.74%.

Which Potency does the source give for `Nc1ccc2c(c1)CN1C(=O)c3ccccc3C1=N2` here?
The Potency was 7.31 µM (active).

For `O=C(O)c1ccccc1Nc1cc(Cl)ccc1C(=O)O`, which “activity change, negative = viability loss” value is on record?
The value was -23.2% [at 17.3 µM].

For `CC1(C)S[C@@H]2[C@H](NC(=O)C(c3ccccc3)S(=O)(=O)O)C(=O)N2[C@H]1C(=O)O` (some centres undefined), which “activity change, negative = viability loss” value is on record?
The value was -11.2%.

With `O=C(O)Cn1cnnn1` as the compound, how does the “activity change, negative = viability loss” value read?
The value was 6.24%.

For `CCOC(=O)O[C@]1(C(=O)OCCl)CC[C@H]2[C@@H]3CCC4=CC(=O)C=C[C@]4(C)[C@H]3[C@@H](O)C[C@@]21C`, which Potency is on record?
Its Potency is “inactive”.

With `O=C(CCCl)NCCc1ccccc1` as the compound, how does the “activity change, negative = viability loss” value read?
The value was 6.1%.

Which Potency does the source give for `CC[N+](CC)(CC)CCOC(=O)C(C1CCCC1)C1CCCC1` here?
Its Potency is 21.1 µM (active).

For `CCOC(=O)c1ccc(O)c(O)c1`, which Potency is on record?
Its Potency is 9.44 µM (active).
